Reference: the supplement of paper PMC10981050
Counter-ions that a name gives are not always drawn.

Tested on: K562
Assay: cell viability relative to vehicle control; higher = less cytotoxic
Conditions: 10 µM; SRSF2 genotype: SRSF2 wt/wt
Outline: (§1)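 Four leukaemia lines, as CRISPR-edited mutant clones and isogenic wild-type clones, were tested against Selleck bioactive, kinase and epigenetic probe libraries after removal of identity-inconsistent compounds. Cells were exposed to a single 10 µM dose for 48 h, and CellTiter-Glo luminescence was then read. Viability was calculated relative to the on-plate vehicle control.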

| SMILES | cell viability |
| --- | --- |
| Nc1ncnc2c1nc(Br)n2[C@@H]1O[C@@H]2COP(=O)(O)O[C@H]2[C@H]1O [8-Bromo-cAMP] | 66.5% |
| Cc1noc(NS(=O)(=O)c2ccc(N)cc2)c1C [Sulfisoxazole] | 107% |
| COC(=O)c1ccccc1O [Methyl salicylate] | 94.8% |
| CC(C)C(NC(=O)c1ccc2ccccc2n1)C(=O)NC(CC(=O)O)C(=O)COc1c(F)cccc1F (stereo not given) | 97.3% |
| O=C(O)c1ccco1 [2-Furoic acid] | 103% |
| c1cn2cc(-c3ccc4cn[nH]c4c3)nc(Nc3ccc(N4CCOCC4)cc3)c2n1 [Entospletinib (GS-9973)] | 95.7% |
| COc1cc(CO)cc(OC)c1O [4-Hydroxy-3,5-dimethoxybenzyl alcohol] | 100% |
| O=c1nc(N2CCOCC2)oc2c(-c3cccc4c3sc3ccccc34)cccc12 | 90.1% |
| N[C@@H](CS)C(=O)O [L-Cysteine HCl] | 82.4% |
| Cc1cc(C)c(CNC(=O)c2cc(-c3ccc(N4CCN(C)CC4)nc3)cc3c2c(C)cn3C(C)C)c(=O)[nH]1 | 86% |
| COc1ccc(C[C@@H]2c3cc(Oc4cc(C[C@@H]5c6cc(OC)c(OC)cc6CCN5C)ccc4O)c(OC)cc3CCN2C)cc1 [Neferine] | 99% |
| CNC[C@H](O)c1ccc(O)c(O)c1 [Epinephrine bitartrate (Adrenalinium)] | 94% |
| C=C(C)[C@@H]1CCC2=CC(=O)C[C@@H](C)[C@]2(C)C1 [Nootkatone] | 107% |
| C[n+]1c2n(c(=O)c3ccccc31)CCc1c-2[nH]c2ccccc12 [Dehydroevodiamine hydrochloride] | 89.2% |
| Cn1cc(C(=O)Nc2ccc3c(c2)OCCO3)c2ccccc2c1=O | 81.2% |
| CC(CCC(=O)NCCS(=O)(=O)O)C1CCC2C3C(O)CC4CC(O)CCC4(C)C3CCC12C (stereo not given) [Taurochenodeoxycholic acid] | 99.3% |
| CC(C)c1nc(CN(C)C(=O)N[C@@H](CCN2CCOCC2)C(=O)N[C@H](CC[C@H](Cc2ccccc2)NC(=O)OCc2cncs2)Cc2ccccc2)cs1 [Cobicistat (GS-9350)] | 95.7% |
| CO/N=C(\C(=O)N[C@@H]1C(=O)N2C(C(=O)O)=C(CSc3nnnn3C)CS[C@H]12)c1csc(N)n1 [Cefmenoxime hydrochloride] | 100% |
| CCCCOc1nc(N)c2c(n1)N(Cc1cccc(CN3CCCC3)c1)CC(=O)N2 | 90% |
| Cc1cc(/C=C2/SC(=S)NC2=O)c(C)n1-c1cccnc1 [Optovin] | 85% |
| CN(C(Cc1ccc(OS(=O)(=O)c2cccc3cnccc23)cc1)C(=O)N1CCN(c2ccccc2)CC1)S(=O)(=O)c1cccc2cnccc12 (stereo not given) | 83.5% |
| CCCCCCCC(=O)CCc1ccc(O)c(OC)c1 [6-Paradol] | 104% |
| CNC(=C[N+](=O)[O-])NCCSCc1ccc(CN(C)C)o1 [Ranitidine Hydrochloride] | 102% |
| CC(C)(C)NC[C@H](O)COc1nsnc1N1CCOCC1 [Timolol Maleate] | 97.4% |
| O=C(O)CCN1C(=O)/C(=C/c2ccc(-c3ccc([N+](=O)[O-])cc3)o2)SC1=S | 111% |
| C[C@]12CC[C@@H]3c4ccc(O)cc4C[C@@H](CCCCCCCCC[S+]([O-])CCCC(F)(F)C(F)(F)F)[C@H]3[C@@H]1CC[C@@H]2O (stereo not given in full) [Fulvestrant (Faslodex)] | 79.5% |
| OC[C@@H](O)[C@@H](O[C@@H]1O[C@H](CO)[C@H](O)[C@H](O)[C@H]1O)[C@H](O)[C@@H](O)CO [Lactitol] | 98.9% |
| CC(C)N(CCCNC(=O)Nc1ccc(C(C)(C)C)cc1)C[C@H]1O[C@@H](n2ccc3c(N)ncnc32)[C@H](O)[C@@H]1O | 86.1% |
| c1ccc2[nH]c(-c3cscn3)nc2c1 [Thiabendazole] | 106% |
| CN1[C@@H]2CC[C@H]1C[C@@H](OC(c1ccccc1)c1ccccc1)C2 [Benztropine mesylate] | 87% |

Tested on: MARIMO
Assay: as above
Conditions: 10 µM; SRSF2 genotype: SRSF2 P95H/wt
Outline: as §1

| SMILES | cell viability |
| --- | --- |
| CCCSc1nc(N[C@@H]2C[C@H]2c2ccc(F)c(F)c2)c2nnn([C@@H]3C[C@H](OCCO)[C@@H](O)[C@H]3O)c2n1 [Ticagrelor] | 86.9% |
| O=[N+]([O-])c1cn2c(n1)OC[C@@H](OCc1ccc(OC(F)(F)F)cc1)C2 | 92.7% |
| Cn1cncc1[C@@](N)(c1ccc(Cl)cc1)c1ccc2c(c1)c(-c1cccc(Cl)c1)cc(=O)n2C [Tipifarnib (Zarnestra)] | 34.5% |
| CCN1CCN(C(=O)N[C@@H](C(=O)N[C@@H]2C(=O)N3C(C(=O)O)=C(CSc4nnnn4C)CS[C@H]23)c2ccc(O)cc2)C(=O)C1=O [Cefoperazone (Cefobid)] | 104% |
| C[C@]1(O)C[C@@H](c2nc(-c3ccc4ccc(-c5ccccc5)nc4c3)c3c(N)nccn32)C1 [OSI-906 (Linsitinib)] | 41.9% |
| O=c1c(O)c(-c2ccc(O)c(O)c2)oc2cc(O)ccc12 [Fisetin (Fustel)] | 104% |
| CC1(C)[C@@H](O)CC[C@]2(C)[C@H]3C(=O)C=C4[C@@H]5C[C@@](C)(C(=O)O)CC[C@]5(C)CC[C@@]4(C)[C@]3(C)CC[C@@H]12 [Enoxolone (Glycyrrhetin)] | 109% |
| OCCN1C[C@H](O)[C@@H](O)[C@H](O)[C@H]1CO [Miglitol (Glyset)] | 106% |
| CC(OC(=O)OC1CCCCC1)OC(=O)C1=C(CSc2nnnn2CCN(C)C)CS[C@@H]2[C@H](NC(=O)Cc3csc(N)n3)C(=O)N12 (stereo not given in full) [Cefotiam Hexetil Hydrochloride] | 87.5% |
| COc1ccc(-c2nc(-c3cc(C(F)(F)F)cc(C(F)(F)F)c3)n(Cc3ccc(C(N)=O)cc3)c2-c2ccc(OC)cc2)cc1 [Apoptozole] | 89.9% |
| Nc1ncnc2c1nc(Br)n2[C@@H]1O[C@@H]2COP(=O)(O)O[C@H]2[C@H]1O [8-Bromo-cAMP] | 86.2% |
| Cc1noc(NS(=O)(=O)c2ccc(N)cc2)c1C [Sulfisoxazole] | 98.5% |
| COC(=O)c1ccccc1O [Methyl salicylate] | 99.2% |
| CC(C)C(NC(=O)c1ccc2ccccc2n1)C(=O)NC(CC(=O)O)C(=O)COc1c(F)cccc1F (stereo not given) | 100% |
| O=C(O)c1ccco1 [2-Furoic acid] | 95.9% |
| c1cn2cc(-c3ccc4cn[nH]c4c3)nc(Nc3ccc(N4CCOCC4)cc3)c2n1 [Entospletinib (GS-9973)] | 89.5% |
| COc1cc(CO)cc(OC)c1O [4-Hydroxy-3,5-dimethoxybenzyl alcohol] | 102% |
| O=c1nc(N2CCOCC2)oc2c(-c3cccc4c3sc3ccccc34)cccc12 | 93.2% |
| N[C@@H](CS)C(=O)O [L-Cysteine HCl] | 89% |
| Cc1cc(C)c(CNC(=O)c2cc(-c3ccc(N4CCN(C)CC4)nc3)cc3c2c(C)cn3C(C)C)c(=O)[nH]1 | 90.1% |

| SMILES | cell viability |
| --- | --- |
| COc1ccc(C[C@@H]2c3cc(Oc4cc(C[C@@H]5c6cc(OC)c(OC)cc6CCN5C)ccc4O)c(OC)cc3CCN2C)cc1 [Neferine] | 104% |
| CNC[C@H](O)c1ccc(O)c(O)c1 [Epinephrine bitartrate (Adrenalinium)] | 102% |
| C=C(C)[C@@H]1CCC2=CC(=O)C[C@@H](C)[C@]2(C)C1 [Nootkatone] | 100% |
| C[n+]1c2n(c(=O)c3ccccc31)CCc1c-2[nH]c2ccccc12 [Dehydroevodiamine hydrochloride] | 91.7% |
| Cn1cc(C(=O)Nc2ccc3c(c2)OCCO3)c2ccccc2c1=O | 80.4% |
| CC(CCC(=O)NCCS(=O)(=O)O)C1CCC2C3C(O)CC4CC(O)CCC4(C)C3CCC12C (stereo not given) [Taurochenodeoxycholic acid] | 103% |
| CC(C)c1nc(CN(C)C(=O)N[C@@H](CCN2CCOCC2)C(=O)N[C@H](CC[C@H](Cc2ccccc2)NC(=O)OCc2cncs2)Cc2ccccc2)cs1 [Cobicistat (GS-9350)] | 94.7% |
| CO/N=C(\C(=O)N[C@@H]1C(=O)N2C(C(=O)O)=C(CSc3nnnn3C)CS[C@H]12)c1csc(N)n1 [Cefmenoxime hydrochloride] | 98.4% |
| CCCCOc1nc(N)c2c(n1)N(Cc1cccc(CN3CCCC3)c1)CC(=O)N2 | 87% |
| Cc1cc(/C=C2/SC(=S)NC2=O)c(C)n1-c1cccnc1 [Optovin] | 92.2% |
| CN(C(Cc1ccc(OS(=O)(=O)c2cccc3cnccc23)cc1)C(=O)N1CCN(c2ccccc2)CC1)S(=O)(=O)c1cccc2cnccc12 (stereo not given) | 74.4% |
| CCCCCCCC(=O)CCc1ccc(O)c(OC)c1 [6-Paradol] | 93.3% |
| CNC(=C[N+](=O)[O-])NCCSCc1ccc(CN(C)C)o1 [Ranitidine Hydrochloride] | 99.9% |
| CC(C)(C)NC[C@H](O)COc1nsnc1N1CCOCC1 [Timolol Maleate] | 101% |
| O=C(O)CCN1C(=O)/C(=C/c2ccc(-c3ccc([N+](=O)[O-])cc3)o2)SC1=S | 100% |
| C[C@]12CC[C@@H]3c4ccc(O)cc4C[C@@H](CCCCCCCCC[S+]([O-])CCCC(F)(F)C(F)(F)F)[C@H]3[C@@H]1CC[C@@H]2O (stereo not given in full) [Fulvestrant (Faslodex)] | 77.1% |
| OC[C@@H](O)[C@@H](O[C@@H]1O[C@H](CO)[C@H](O)[C@H](O)[C@H]1O)[C@H](O)[C@@H](O)CO [Lactitol] | 94.4% |
| CC(C)N(CCCNC(=O)Nc1ccc(C(C)(C)C)cc1)C[C@H]1O[C@@H](n2ccc3c(N)ncnc32)[C@H](O)[C@@H]1O | 89.3% |
| c1ccc2[nH]c(-c3cscn3)nc2c1 [Thiabendazole] | 98.8% |
| CN1[C@@H]2CC[C@H]1C[C@@H](OC(c1ccccc1)c1ccccc1)C2 [Benztropine mesylate] | 81.9% |
